# Tau filament bind: binds recombinant human tau filaments. P10636. recombinant tau filaments, thioflavin S fluorescence, 15 h; filaments grown with octadecylsulfate alongside compound. Potency, µM (highest dose often 57.1 µM), for inactives: top-dose activity change, negative = inhibition. 2% of 71,000 active. AID 596;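 also: potency is read from the fitted curve at half-maximal effect; % is scaled to controls: 0 for no effect and ±100 for the full control effect; actives lower thioflavin S fluorescence by blocking filaments or displacing dye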
# Target sequence (P10636 whole entry, looked up): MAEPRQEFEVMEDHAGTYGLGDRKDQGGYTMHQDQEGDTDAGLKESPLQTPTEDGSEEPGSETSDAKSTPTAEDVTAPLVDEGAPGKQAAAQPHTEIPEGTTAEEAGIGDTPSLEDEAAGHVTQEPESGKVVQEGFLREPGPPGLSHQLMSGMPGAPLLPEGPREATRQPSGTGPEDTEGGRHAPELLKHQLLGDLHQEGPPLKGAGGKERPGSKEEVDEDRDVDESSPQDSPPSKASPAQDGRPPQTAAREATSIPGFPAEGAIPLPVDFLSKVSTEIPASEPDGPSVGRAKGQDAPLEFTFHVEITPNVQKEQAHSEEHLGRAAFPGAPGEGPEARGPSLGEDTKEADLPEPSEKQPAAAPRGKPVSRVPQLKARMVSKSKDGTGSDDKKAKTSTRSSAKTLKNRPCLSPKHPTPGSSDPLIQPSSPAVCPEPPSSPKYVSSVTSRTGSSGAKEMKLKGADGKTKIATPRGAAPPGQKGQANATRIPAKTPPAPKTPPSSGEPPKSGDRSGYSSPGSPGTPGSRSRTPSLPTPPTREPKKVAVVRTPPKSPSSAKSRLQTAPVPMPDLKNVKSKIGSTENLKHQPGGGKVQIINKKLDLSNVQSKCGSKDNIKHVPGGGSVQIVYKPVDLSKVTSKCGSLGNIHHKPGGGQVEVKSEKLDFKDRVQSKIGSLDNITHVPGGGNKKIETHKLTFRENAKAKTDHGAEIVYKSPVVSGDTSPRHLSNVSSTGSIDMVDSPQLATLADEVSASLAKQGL
#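 Tau 2 uM in ThS buffer dispensed; compound added; 60 uM ODS added (finals 1 uM tau, 30 uM ODS); 15 h 37 C; fluor ex450/em510.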
# ERK AVP block: blocks ERK signaling stimulated by vasopressin; HEK293-V1b, vasopressin-stimulated pERK AlphaScreen; Potency, µM (highest dose often 57.5 µM), without a hit: at the top dose activity, negative = inhibition, most hits filed as inhibitors; 0.99% of 72,000 active; also: potency is read from the fitted curve at half-maximal effect; % is scaled to controls: 0 for no effect and ±100 for the full control effect; nearly all actives have a fitted effect of over 55% in size
#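 Phosphorylated ERK1/2 detected via AlphaScreen bead proximity in lysates of V1b-expressing HEK293 cells given 25 nM vasopressin for 5 min after 30 min compound exposure (37 °C). AC50 from Hill equation; basal DMSO 0%, vasopressin 100%.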
# YjeE inh: displaces an ADP probe from E. coli YjeE (TsaE); Potency, µM; 0.05% of 71,000 active; purified YjeE enzyme, qHTS inhibition assay
#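 Purified YjeE (10 uM) with BODIPY Texas Red-labeled ADP probe (2 uM); compounds pin-transferred, 15 min at room temperature. Binding inhibition read as decreased fluorescence polarization; ADP titration as control.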
# p53ts 32C kill: p53ts cell cytotoxicity, permissive temperature; 0.93% of 130,000 active; Potency, µM (top dose mostly 46.1 µM), for inactives: at the highest dose activity change, negative = cytotoxicity, hits mostly cytotoxic; AID 924; H1299-p53A138V at 32C, ATP luminescence viability, 24 h;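 also: potency is read from the fitted curve at half-maximal effect; 0% = DMSO and -100% = full killing by reference compound; nearly all actives have a fitted effect of over 55% in size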
#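 ATP-content luminescence (ATPlite) read-out after 24 h compound exposure at 32C in H1299-p53A138V cells (600/well). Tested up to 46 uM. Normalized to DMSO (0%) and 100 uM tamoxifen (100% killing); Hill-fit AC50.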
# DNA Pol III inh: blocks replication by bacterial DNA polymerase III holoenzyme | reconstituted DNA polymerase III holoenzyme replication, biochemical | Potency, µM (series often up to 57.1 µM), without a hit: top-dose activity change, negative = inhibition | 0.25% of 71,000 active | AID 603; also: potency is read from the fitted curve at half-maximal effect; % is scaled to controls: 0 for no effect and ±100 for the full control effect
#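 Reconstituted *E. coli* holoenzyme (0.35 nM Pol III, 1 nM beta, 154 nM SSB, 2 nM primase) was preincubated with compound for 15 min at RT. Synthesis on 1.4 nM ssM13Gori ran 35 min, then was stopped with PicoGreen/EDTA and read as dsDNA fluorescence.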
# p53ts 39C tox: cytotoxicity in p53ts cells at nonpermissive temperature. H1299-p53A138V viability at 39C, ATP luminescence, 24 h. Potency, µM (highest dose often 46.1 µM), for inactives: at the top dose activity change, negative = cell killing, actives largely listed as cytotoxic. 1.5% of 130,000 active. AID 902; also: potency is read from the fitted curve at half-maximal effect; % is scaled to controls: 0 for no effect and ±100 for the full control effect; nearly all actives have a fitted effect of over 55% in size
# An asterisk follows results filed as active; i = inactive; ? = inconclusive; . = no result shown; ! = repeats disagree; [ ] = dose if it differs, or a comment. Most compounds without a hit are left out; they make up all but 3.2% or so of the library. Calls follow the shape of the dose curve; as a rule, active = well fitted curve in the direction sought with a large enough effect; inconclusive = small, poorly fitted or top-dose-only effect, or another doubt; inactive = no such curve, though single readings can be large; an effect the other way counts as inactive or inconclusive.
SMILES,Tau filament bind,ERK AVP block,YjeE inh,p53ts 32C kill,DNA Pol III inh,p53ts 39C tox
CCCCN(C)S(=O)(=O)c1ccc(C(=O)Nc2nnc(-c3cccs3)o2)cc1,-1%,12%,i,-24%,-4%,7.9µM*
CCCCN(CC)S(=O)(=O)c1ccc(C(=O)Nc2nnc(CSC)o2)cc1,-2%,10%,i,-26%,1%,25µM*
COCCn1c(=N)c(C(=O)NCCc2ccc(OC)cc2)cc2c(=O)n3cccc(C)c3nc21,2µM*,-4%,i,3%,-13%,8%
CCOc1ccccc1N1CCN(S(=O)(=O)c2ccc3c4c(cccc24)C(=O)N3)CC1,16µM*,-18%,i,19%,-13%,16%
COc1ccc(CCn2c(-c3ccco3)nc3nc4ccccc4nc32)cc1,13µM*,-4%,i,-17%,0%,14%
CCCC(=O)Nc1cccc(-c2nc3cc(C)c(C)cc3o2)c1C,.,.,.,2µM*,.,2.5µM*
CCOC(=O)c1cnn(-c2ccc(OC)cc2)c1C1CCN(C(=O)OC(C)(C)C)CC1,.,.,.,7%,.,4%
Cc1ccc(-c2cc(C(=O)N3CCCC3)no2)cc1,21%,-4%,i,7.9µM*,3%,7.9µM*
CCCn1c(-c2ccc(F)cc2)nc2c(N3CCN(CCC(=O)OCC)CC3)nc(C)nc21,-5%,-11%,i,-3%,-2%,-1%
COc1ccc(C(=O)N2CCC(c3nc(-c4ccc(S(=O)(=O)N5CCCC5)cc4)no3)CC2)cc1,.,.,.,-7%,.,-29%
COc1ccc(C(=O)Nc2noc3ccccc23)cc1,.,.,.,3.2µM*,.,6.3µM*
CC1CCCCN1C(=O)CSc1c2c(nc3cc(Cl)ccc13)CCCC2 (stereo not given),.,.,.,-13%,.,13µM*
COc1ccc(NC(=O)c2oc3ccc(S(=O)(=O)N(C)C4CCCCC4)cc3c2C)cc1Cl,.,.,.,3%,.,-9%
Cc1nn(-c2cc(N3CCCCC3)ccc2N)c(=O)c2ccccc12,?,?,i,3%,-2%,9%
COc1ccc(Cn2c3nc4ccccc4nc3c3c(=O)n(Cc4ccco4)c(C)nc32)cc1,?,-12%,i,-10%,?,-16%
Cc1cc(C)c(C)c(OCC(=O)Nc2ccc(S(=O)(=O)Nc3nc(C)cc(C)n3)cc2)c1,.,.,.,-14%,.,-20%
c1coc(-c2nc3nc4ccccc4nc3n2CC2CCCO2)c1 (stereo not given),-7%,-28%,i,11%,-11%,11%
COc1cc(NC(=O)c2cc(-c3cccc(O)c3)on2)cc(OC)c1OC,188%,-29%,i,1%,1%,-13%
CN(C)CCCN1c2ccc(O)cc2Sc2ccc(Cl)cc21,3.2µM*,-5%[11.5 µM],i,-2%[9.22 µM],-6%[11.4 µM],-6%[9.22 µM]
FC(F)C(F)(F)C1=CC(c2cccs2)=NCCN1,16µM*,-3%,i,2%,-5%,19%
CC1CCN(c2nc3ccccc3nc2C(C#N)C(=O)OC2CCCCC2)CC1 (stereo not given),-3%,3%,i,-1%,1%,-2%
CCN(CC)CCCC(C)n1c(-c2ccccc2)nc2c(NC3CCCCC3)nc(C)nc21 (stereo not given),31%,13%,i,?,0%,?
Cc1ccc(NC(=O)Cn2c(=O)n(CCCCC(=O)NCCc3ccc(Cl)cc3)c(=O)c3ccccc32)cc1,.,.,.,-6%,.,9%
COc1ccccc1NC(=O)C1=C(C)Nc2nc3ccccc3n2C1c1cccc(OC)c1OC (stereo not given),.,.,.,11%,.,6%
Cc1cc(C)c(S(=O)(=O)Nc2ccc(-c3ccc(N4CCCCC4)nn3)cc2)c(C)c1,.,.,.,?,.,7.9µM*
SMILES,Tau filament bind,ERK AVP block,YjeE inh,p53ts 32C kill,DNA Pol III inh,p53ts 39C tox
CCC(=O)Nc1ccccc1-c1nc2ccccc2n(CC(=O)c2ccc(Cl)cc2)c1=O,.,.,.,6%,.,-3%
Cc1cc(-c2nnc(-c3cc4ccccc4oc3=O)o2)c(C)n1-c1ccccc1,3.2µM*,-5%,i,9%,-2%,-21%
Nc1ccccc1Nc1cc(-c2ccccc2)nn1-c1cccc(Cl)c1,.,.,.,.,.,-18%
O=C1C2C3C=CC(C3)C2C(=O)N1CNc1ccc(O)cc1 (stereo not given),16µM*,2%,i,-2%,-13%,0%
CCCCc1ccc(C2C(C#N)=C(N)SC(N)=C2C#N)s1,0.32µM*,-14%,i,25%,-4%[11.4 µM],30%
COc1cc2c(cc1OC)-c1cc(Nc3ccc4c(c3)OCCO4)nc(=O)n1CC2,?,10µM*,i,-9%,-13%,-16%
COc1cccc([C@@H]2Nc3ccc(C(=O)O)cc3[C@@H]3C=CC[C@@H]32)c1OC,.,.,.,1%,.,-26%
CCc1cccc2nc3c(c([Si](C)(C)C)c12)Cn1c-3cccc1=O,16µM*,22%,i,9%,-13%,3%
COC(=O)C1=C(C)N=c2s/c(=C/c3cccs3)c(=O)n2C1c1cccs1 (stereo not given),1µM*,0%,i,22%,1%,14%
c1ccc(-c2csc(-c3nc4ccccc4[nH]3)n2)cc1,.,1.3µM*,.,7.9µM*,.,16µM*
Cc1ccc(-n2c(SCC(=O)NCc3ccccc3)nc3n[nH]c(C)c3c2=N)cc1Cl,.,.,.,6%,.,20µM*
COc1cc(OC)c(NC(=O)c2noc3c2CSc2ccccc2-3)cc1Cl,.,.,.,3%,.,0%
CCOCCO,8%,6%,i,-17%[1.84 µM],-1%,4%
Cc1ccc(-c2nn(C)c(=O)c3ccccc23)cc1CNS(C)(=O)=O,8%,-13%,i,9%,-4%,-3%
Cc1ccc2scc(N3CCCCC3C)c(=O)c2c1 (stereo not given),.,.,.,10µM*,.,6.3µM*
COc1ccc(-c2[nH]c3ccccc3c2SCCNC(=O)c2ccc(S(=O)(=O)N(C)C)cc2)cc1,.,.,.,6%,.,-3%
CCc1ccc(OCC(=O)Nc2c(C(=O)c3ccccc3)oc3ccccc23)cc1,.,.,.,-7%,.,11%
COc1cccc(CNC(=O)CC(c2ccc(F)cc2)N2Cc3ccccc3C2=O)c1 (stereo not given),.,.,.,-5%,.,?
CC(C)c1ccc(NC(=O)c2ccc3c(c2)CCCN3S(C)(=O)=O)cc1,.,.,.,13µM*,.,-28%
Nc1ccc(N)c(Cl)c1,32µM*,-11%,?,10%[1.84 µM],-7%,11%
CCSc1ccc2c(c1)N(CCCN1CCN(C)CC1)c1ccccc1S2,4µM*,5%[25.7 µM],i,7%[20.6 µM],-3%[25.6 µM],-1%[20.6 µM]
CCN(CC)c1ccc2c(Cl)c(Br)c(=O)oc2c1,i,5%,?,13µM*,-2%,?
COc1ccccc1-c1nc(NCCc2cnc[nH]2)c2ccccc2n1,-28%,-11%,i,1%,-15%,-10%
O=C(c1ccc(Cc2nc3ccccc3[nH]2)cc1)N1CCCCC1,.,.,.,1%,.,2%
CC(C)Cn1nc(NC(=O)c2cccc(Cl)c2)c2cc3ccccc3nc21,.,.,.,-24%,.,13µM*

# From PubChem
